# The supplement of paper PMC8728848
# The sample as a whole holds a higher share of the strongest signals than the screen did.
# B1: Endo180d1-D4 (Homo sapiens), Q9UBG0 (protein)
# chain: MGPGRPAPAPWPRHLLRCVLLLGCLHLGRPGAPGDAALPEPNVFLIFSHGLQGCLEAQGGQVRVTPACNTSLPAQRWKWVSRNRLFNLGTMQCLGTGWPGTNTTASLGMYECDREALNLRWHCRTLGDQLSLLLGARTSNISKPGTLERGDQTRSGQWRIYGSEEDLCALPYHEVYTIQGNSHGKPCTIPFKYDNQWFHGCTSTGREDGHLWCATTQDYGKDERWGFCPIKSNDCETFWDKDQLTDSCYQFNFQSTLSWREAWASCEQQGADLLSITEIHEQTYINGLLTGYSSTLWIGLNDLDTSGGWQWSDNSPLKYLNWESDQPDNPSEENCGVIRTESSGGWQNRDCSIALPYVCKKKPNATAEPTPPDRWANVKVECEPSWQPFQGHCYRLQAEKRSWQESKKACLRGGGDLVSIHSMAELEFITKQIKQEVEELWIGLNDLKLQMNFEWSDGSLVSFTHWHPFEPNNFRDSLEDCVTIWGPEGRWNDSPCNQSLPSICKKAGQLSQGAAEEDHGCRKGWTWHSPSCYWLGEDQVTYSEARRLCTDHGSQLVTITNRFEQAFVSSLIYNWEGEYFWTALQDLNSTGSFFWLSGDEVMYTHWNRDQPGYSRGGCVALATGSAMGLWEVKNCTSFRARYICRQSLGTPVTPELPGPDPTPSLTGSCPQGWASDTKLRYCYKVFSSERLQDKKSWVQAQGACQELGAQLLSLASYEEEHFVANMLNKIFGESEPEIHEQHWFWIGLNRRDPRGGQSWRWSDGVGFSYHNFDRSRHDDDDIRGCAVLDLASLQWVAMQCDTQLDWICKIPRGTDVREPDDSPQGRREWLRFQEAEYKFFEHHSTWAQAQRICTWFQAELTSVHSQAELDFLSHNLQKFSRAQEQHWWIGLHTSESDGRFRWTDGSIINFISWAPGKPRPVGKDKKCVYMTASREDWGDQRCLTALPYICKRSNVTKETQPPDLPTTALGGCPSDWIQFLNKCFQVQGQEPQSRVKWSEAQFSCEQQEAQLVTITNPLEQAFITASLPNVTFDLWIGLHASQRDFQWVEQEPLMYANWAPGEPSGPSPAPSGNKPTSCAVVLHSPSAHFTGRWDDRSCTEETHGFICQKGTDPSLSPSPAALPPAPGTELSYLNGTFRLLQKPLRWHDALLLCESHNASLAYVPDPYTQAFLTQAARGLRTPLWIGLAGEEGSRRYSWVSEEPLNYVGWQDGEPQQPGGCTYVDVDGAWRTTSCDTKLQGAVCGVSSGPPPPRRISYHGSCPQGLADSAWIPFREHCYSFHMELLLGHKEARQRCQRAGGAVLSILDEMENVFVWEHLQSYEGQSRGAWLGMNFNPKGGTLVWQDNTAVNYSNWGPPGLGPSMLSHNSCYWIQSNSGLWRPGACTNITMGVVCKLPRAEQSSFSPSALPENPAALVVVLMAVLLLLALLTAALILYRRRQSIERGAFEGARYSRSSSSPTEATEKNILVSDMEMNEQQE
# What was measured:
# Test in all cases: glycan array binding signal (z-score within array); higher = stronger binding
# Conditions in all cases: glycan notation: IUPAC condensed, linker removed
# [1] = target: Neu5Ac(a2-3)Gal(b1-3)[Neu5Ac(a2-6)]GalNAc
# Outline: (§1)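 The Consortium for Functional Glycomics database supplied 3228 glycan arrays, of which those lacking an available protein sequence were dropped. The binding signal, a within-array Z-score, was averaged across arrays of the same protein sequence and across linkers. Negative scores can be read as non-binding.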
# [2] = target: Neu5Ac(a2-3)Gal(b1-4)GlcNAc(b1-2)Man(a1-3)[Neu5Ac(a2-3)Gal(b1-4)GlcNAc(b1-2)Man(a1-6)]Man(b1-4)GlcNAc(b1-4)GlcNAc
# Outline: as §1
# [3] = target: Neu5Ac(a2-3)Gal(b1-4)GlcNAc(b1-3)Gal
# Outline: as §1
# [4] = target: Neu5Ac(a2-3)Gal(b1-4)[Fuc(a1-3)]GlcNAc
# Outline: as §1
# [5] = target: Neu5Ac(a2-3)Gal(b1-4)[Fuc(a1-3)]GlcNAc(b1-3)Gal(b1-4)[Fuc(a1-3)]GlcNAc(b1-3)Gal(b1-4)[Fuc(a1-3)]GlcNAc
# Outline: as §1
# [6] = target: Neu5Ac(a2-6)Gal(b1-4)GlcNAc(b1-2)Man(a1-3)[GlcNAc(b1-2)Man(a1-6)]Man(b1-4)GlcNAc(b1-4)GlcNAc
# Outline: as §1
# [7] = target: Neu5Ac(a2-6)Gal(b1-4)GlcNAc(b1-2)Man(a1-3)[Neu5Ac(a2-3)Gal(b1-4)GlcNAc(b1-2)Man(a1-6)]Man(b1-4)GlcNAc(b1-4)GlcNAc
# Outline: as §1
# [8] = target: Neu5Ac(a2-6)Gal(b1-4)GlcNAc(b1-2)Man(a1-6)[GlcNAc(b1-2)Man(a1-3)]Man(b1-4)GlcNAc(b1-4)GlcNAc
# Outline: as §1
# [9] = target: Neu5Ac(a2-6)Gal(b1-4)GlcNAc(b1-2)[Neu5Ac(a2-6)Gal(b1-4)GlcNAc(b1-4)]Man(a1-3)[GlcNAc(b1-4)][Neu5Ac(a2-6)Gal(b1-4)GlcNAc(b1-2)[Neu5Ac(a2-6)Gal(b1-4)GlcNAc(b1-6)]Man(a1-6)]Man(b1-4)GlcNAc(b1-4)GlcNAc
# Outline: as §1
# [10] = target: Neu5Ac(a2-6)Gal(b1-4)GlcNAc(b1-2)[Neu5Ac(a2-6)Gal(b1-4)GlcNAc(b1-6)]Man(a1-6)[Neu5Ac(a2-6)Gal(b1-4)GlcNAc(b1-2)Man(a1-3)][GlcNAc(b1-4)]Man(b1-4)GlcNAc(b1-4)GlcNAc
# Outline: as §1
# [11] = target: Neu5Ac(a2-6)Gal(b1-4)GlcNAc(b1-3)Gal(b1-4)[Fuc(a1-3)]GlcNAc(b1-3)Gal(b1-4)[Fuc(a1-3)]GlcNAc
# Outline: as §1
# [12] = target: Neu5Ac(a2-6)Gal(b1-4)GlcNAc(b1-6)GalNAc
# Outline: as §1
# [13] = target: Neu5Ac(a2-6)Gal(b1-4)GlcNAc(b1-6)[Gal(b1-3)GlcNAc(b1-3)]Gal(b1-4)Glc
# Outline: as §1
# [14] = target: Neu5Gc(a2-8)Neu5Ac(a2-3)Gal(b1-4)GlcNAc
# Outline: as §1
binder,measurement,setting,value
B1,glycan array binding signal (z-score),[1],-0.517
same,glycan array binding signal (z-score),[2],-0.688
same,glycan array binding signal (z-score),[3],0.249
same,glycan array binding signal (z-score),[4],-0.083
same,glycan array binding signal (z-score),[5],-0.132
same,glycan array binding signal (z-score),[6],3.38
same,glycan array binding signal (z-score),[7],0.363
same,glycan array binding signal (z-score),[8],-0.485
same,glycan array binding signal (z-score),[9],-0.277
same,glycan array binding signal (z-score),[10],2.92
same,glycan array binding signal (z-score),[11],2.78
same,glycan array binding signal (z-score),[12],0.474
same,glycan array binding signal (z-score),[13],-0.046
same,glycan array binding signal (z-score),[14],-0.032
